Compound activity: PubChem, National Center for Advancing Translational Sciences (NCATS)
Most compounds without a hit are left out; they make up all but 7.6% or so of the library.
RORg inh: blocks mouse ROR gamma transcriptional activity; P51450; Drosophila S2 Gal4-RORgamma UAS-luciferase reporter, 20 h; Potency, µM (series often up to 53.6 µM), most hits filed as inhibitors; actives 5.4% (n = 310,000); note: nearly all actives have a fitted effect of over 60% in size
Target sequence (P51450 whole entry, looked up, the tested form may be a part): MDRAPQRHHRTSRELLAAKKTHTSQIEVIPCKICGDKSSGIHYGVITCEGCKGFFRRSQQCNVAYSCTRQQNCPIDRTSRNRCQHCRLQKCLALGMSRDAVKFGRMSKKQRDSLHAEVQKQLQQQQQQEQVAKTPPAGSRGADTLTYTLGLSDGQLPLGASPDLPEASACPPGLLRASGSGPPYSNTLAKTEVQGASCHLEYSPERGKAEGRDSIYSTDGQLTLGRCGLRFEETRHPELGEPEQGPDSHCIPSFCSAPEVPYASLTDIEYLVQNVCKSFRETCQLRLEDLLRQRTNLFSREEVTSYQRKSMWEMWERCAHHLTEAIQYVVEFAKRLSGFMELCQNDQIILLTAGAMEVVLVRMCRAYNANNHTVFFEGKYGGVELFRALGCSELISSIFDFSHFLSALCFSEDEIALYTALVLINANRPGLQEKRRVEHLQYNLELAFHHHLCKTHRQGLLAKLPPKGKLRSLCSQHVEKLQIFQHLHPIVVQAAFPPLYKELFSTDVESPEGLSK
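Stable Schneider cell line, Gal4 DNA-binding domain fused to ROR gamma, UAS-luciferase. Cmpd 1 hr RT → CuSO4 700 uM final → 20 hr RT → luciferase reagent 10 min → luminescence.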
VP16 counter: counter-screen for ROR gamma inhibitors: Gal4-VP16 reporter; AID 2546; actives 3.5% (n = 310,000); Drosophila S2 Gal4-VP16 UAS-luciferase, luminescence, 20 h; Potency, µM (doses to about 53.6 µM), actives largely listed as inhibitors;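 note: Gal4-VP16 expression switched on by copper sulfate through the metallothionein promoter; nearly all actives have a fitted effect of over 50% in size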
p53 reactivation: re-activators of mutant p53. H1299 p53-A138V BP100-luciferase reporter, luminescence, 24 h. AID 504706. actives 0.063% (n = 320,000). Potency, µM (doses to about 92.2 µM), usual class: activators; note: nearly all actives have a fitted effect of over 45% in size
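p53-null H1299 cells stably carrying temperature-sensitive p53-A138V and a BP100-luciferase reporter were pinned with compounds (4-point, 1:5 series) and held 24 hrs at 37 deg C. Luminescence was read 10 min after detection reagent.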
Giardia kill: Giardia lamblia killing; Giardia lamblia trophozoite viability; activity change, % at 7.66 µM, hits read low; actives 0.15% (n = 340,000); in the data active = activity change below about -80%; inconclusive = between about -30% and that limit;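 note: parasites exposed to compound for two days anaerobically before the ATP read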
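Each well holds 100 Giardia trophozoites and compound. After two days (48 hrs) at 37 deg C in anaerobic conditions, ATP is quantified by luminescence.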
BRCA1 expr up: increases BRCA1 expression. MCF7-BRCA1-FFLuc reporter, luminescence, 48 h; response scale: scaled: vehicle 0%, 10 µM genistein 100%. Potency, µM (titrated, usually from 46.1 µM), usual class: activators. actives 1.1% (n = 380,000). AID 624202; note: nearly all actives have a fitted effect of over 80% in size
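Luminescence from a BRCA1-driven firefly luciferase in MCF7 cells was read after 48 h compound exposure at 37 C. Data normalized against DMSO and a 10microM genistein activation control, then curve-fitted across the titration.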
ELG1 repair inh: blocks ELG1-dependent DNA repair in HEK293T cells; HEK293T ELG1-luciferase reporter, luminescence, 16 h; DNA damage induced by 5-fluorouridine; Potency, µM (highest dose often 46.1 µM), most hits filed as inhibitors; actives 2.3% (n = 330,000); AID 504467; note: nearly all actives have a fitted effect of over 55% in size
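Reporter activity after DNA damage by 5-fluorouridine is monitored. Compound-treated cells incubate 16 hr at 37 °C, then ONE-Glo is added for 30 min before luminescence reading.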
A number is an active result; n = inactive; u = inconclusive; x = no result given; [ ] = remark or other dose. Unless noted, calls come from the whole dose curve; as a rule, active = well fitted curve in the direction sought with a large enough effect; inconclusive = small, poorly fitted or top-dose-only effect, or another doubt; inactive = no such curve, though single readings can be large; an effect the other way counts as inactive or inconclusive.

SMILES | RORg inh | VP16 counter | p53 reactivation | Giardia kill | BRCA1 expr up | ELG1 repair inh
CN(C)S(=O)(=O)c1cccc(NC(=O)COC(=O)CCC(=O)c2ccc(F)cc2)c1 | n | n | n | n | n | n
O=C(N/N=C/c1ccco1)c1ccc2nc[nH]c2c1 | n | n | n | n | n | n
O=C(CSc1nccn1-c1ncc(C(F)(F)F)cc1Cl)c1ccc(Cl)cc1 | 16µM | u | n | n | n | u
Cc1ccccc1NC(=S)NCc1ccc2c(c1)cc(C)n2C | 6.3µM | 11µM | n | n | n | n
N#C/C(=C/c1cn(-c2ccccc2)nc1-c1cccc(OCc2ccc(F)cc2)c1)C(=O)NCCCn1ccnc1 | u | 11µM | n | n | n | 15µM
CCOc1cccc(-c2c(C(=O)N/N=C/c3c(F)cccc3Cl)nnn2-c2nonc2N)c1 | n | n | n | n | n | u
CCc1nc2c(OCCOC)cccn2c1N(C)C(=O)c1ccco1 | x | x | x | x | n | x
Clc1nc(N2CCOCC2)ncc1Br | n | n | n | n | n | n
CCOC(=O)[C@H]1[C@H]2COc3ccc(Br)cc3[C@@H]2N2C(=O)N(c3ccccc3)C(=O)[C@@]12C | x | x | n | n | n | n
CCOc1ccc2nc(N3CCOCC3)nc(C)c2c1 | u | n[0.365 µM] | u | n | 4.5µM | u
COCC(C)N1CCC(Oc2cccc(C(=O)NCCc3ccccc3)c2)CC1 (configuration not stated) | n | n | u | n | n | u
O=C(NC(=S)Nc1ccc(Br)cc1)C1CCC1 | 6.3µM | 7.9µM | u | n | u | u
Cc1cccc(NC(=O)CCCSc2nc3ccccc3[nH]2)c1 | n | n | n | n | n | u
c1ccc(-c2cc(-c3ccncc3)nc3ccc4ccccc4c23)cc1 | 8.9µM | u | n | n | n | n
COc1cc(C(=O)N2CCN(c3ncnc4sc(C)c(C)c34)CC2)cc(OC)c1OC | u | 3.98µM | n | n | n | 6.51µM
Nc1nc(-c2cccc(NS(=O)(=O)c3ccccc3)c2)cs1 | u | 18µM | n | n | n | u
O=C(NC12CC3CC(CC(C3)C1)C2)N1CCN(c2nc(-c3ccccc3)cs2)CC1 | n | u | n | n | n | u
Cn1c(-c2ccc(C=O)s2)nc2ccccc21 | u | n | n | n | 11µM | u
CCN(c1ccccc1)S(=O)(=O)c1nnc(NC(=O)C(C)(C)C)s1 | n | n | n | n | n | 7.3µM
Cc1cccc(NC(=O)c2sc3nc(-c4ccc(F)cc4)cn3c2C)n1 | n | n | n | n | n | n
COc1cc(C(=O)NCc2cc3ccccc3n2C)cc(OC)c1OC | u | n | n | n | n | n
CCCCOc1cccc(OCC(=O)Nc2nc3ccccc3[nH]2)c1 | 16µM | u | n | n | n | n
O=C(C1CCCC1)N1CCN(S(=O)(=O)c2ccc(F)c(F)c2F)CC1 | n | n | n | n | n | n
CCOc1ccc(NC(=O)CS(=O)CC(=O)NC2CCCc3ccccc32)cc1 (configuration not stated) | n | n | n | n | n | n
CC1CCC/C(=N\NC(=S)Nc2ccccc2)C1 (configuration not stated) | 7.94µM | u | n | n | n | u
SMILES | RORg inh | VP16 counter | p53 reactivation | Giardia kill | BRCA1 expr up | ELG1 repair inh
CCOC(=O)c1ccc(-c2nnc(-c3ccc(Cl)cc3Cl)o2)cc1 | u | n | x | n | 0.89µM | u
COc1ccc(CNC(=O)NCCc2c[nH]c3ccccc23)cc1 | n | n | n | n | n | u
Cc1ccc(OCCn2nnc3ccccc32)cc1C | u | n | n | n | 4.5µM | u
Cc1cc(N/N=C/c2ccc(O)cc2O)nc(-n2nc(C)cc2C)n1 | 1µM | 0.71µM | n | n | n | 23µM
CC(=O)c1ccc(NC(=O)CCCN2C(=O)/C(=C/C(C)=C/c3ccccc3)SC2=S)cc1 | 11µM | u | u | n | n | n
CCCCn1c(C23CC4CC(CC(C4)C2)C3)n[nH]c1=S | 2.8µM | 3.2µM | n | n | n | n
COc1ccc(-c2ncccc2OC(=O)C23CC4CC(CC(C4)C2)C3)cc1 | n | n | n | n | n | n
COc1cccc(C(=O)NNC(=O)C(=O)Nc2cccc3ccccc23)c1 | n | n | n | n | n | n
CCOC(=O)C1=C(C)NC(C)=C(C(=O)OCC)C1C(=O)OCC(=O)c1ccc2c(c1)OCCO2 | n | n | n | n | n | 2.9µM
CCOC(=O)C1(Cc2ccc(OC)cc2)CCN(C(=O)c2ccc3[nH]ccc3c2)CC1 | n | n | n | n | n | n
O=C(/C=C/c1ccc(F)cc1)NC(=S)Nc1ccccc1O | u | u | n | n | 13µM | u
